The panel holds about 83,000 compounds, 20% with a hit somewhere; the sample as a whole holds those more often.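 The endpoint reported here, percent growth, reads 100 for growth as untreated, 0 for no net growth and -100 for all cells dead.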 Unmarked numbers belong to inactive results. Activity calls are given as the source filed them. How the source made its calls: active means growth percent below 10; inactive means the rest.

Some test systems named below: HT29 colon; SNB-75 CNS; SNB-19 CNS; U251 CNS; PC-3 prostate; SK-MEL-5 melanoma; UACC-62 melanoma; LOX IMVI melanoma; SK-MEL-28 melanoma; SK-MEL-2 melanoma; EKVX NSCLC; SN12C renal; UO-31 renal; TK-10 renal; ACHN renal; CAKI-1 renal; A498 renal; CCRF-CEM leukemia; MOLT-4 leukemia; SR leukemia.
What all share (test): NCI-60 one-dose screen, 48 h (100 = growth as untreated, 0 = no growth, -100 = all killed)
Details in all cases: 10 µM unless noted

On to `C=Cc1nn2c(CCC(=O)c3nc4ccccc4[nH]3)nnc2s1`, for which the growth with HT29 colon is 105%; with SNB-75 CNS, 110%; with SNB-19 CNS it was 107%; with U251 CNS it was 104%; with PC-3 prostate, 98%; with SK-MEL-5 melanoma, 98.2%. Moreover, the growth in the assay with UACC-62 melanoma was 102%; in the assay on LOX IMVI melanoma it was 95%; in the assay with SK-MEL-28 melanoma, 113%; in the assay on SK-MEL-2 melanoma, 97.5%; in the assay on EKVX NSCLC, 106%; in the assay on SN12C renal, 101%. The growth in the assay on UO-31 renal was 76.2%; in the assay on TK-10 renal, 131%; with ACHN renal, 96.2%; with CAKI-1 renal it was 96.7%; in the assay on A498 renal it was 135%; in the assay on CCRF-CEM leukemia, 104%. The growth with MOLT-4 leukemia was 102%.

As to `COc1cc(OC)c2sc(-c3ccc(-n4cncc4-c4ccc(N)cc4)cc3)nc2c1`, the growth is 62.6% in the assay on HT29 colon; 86.1% in the assay on SNB-75 CNS; 71.2% in the assay with SNB-19 CNS; 59.3% in the assay with U251 CNS; 67.7% in the assay on PC-3 prostate; 56.6% with SK-MEL-5 melanoma. In addition, the growth with UACC-62 melanoma is 96.6%; with LOX IMVI melanoma, 62.7%; with SK-MEL-28 melanoma it was 97.5%; in the assay on SK-MEL-2 melanoma it was 97.6%; with EKVX NSCLC, 70.3%; in the assay with SN12C renal, 76.1%. Moreover, the growth in the assay on UO-31 renal was 49.2%; in the assay on TK-10 renal it was 70%; in the assay with ACHN renal it was 79.7%; in the assay with CAKI-1 renal it was 76.4%; with A498 renal, -3.9% (active); in the assay on CCRF-CEM leukemia, 60.5%. Also, the growth in the assay with MOLT-4 leukemia is 46.9%; in the assay with SR leukemia it was 68.3%.

Consider `CCCc1cccc(CCC)c1O`, for which the growth in the assay with HT29 colon was 103%; in the assay with SNB-75 CNS, 118%; with SNB-19 CNS, 109%; in the assay on U251 CNS, 85.7%; in the assay with PC-3 prostate, 100%; in the assay on SK-MEL-5 melanoma it was 104%. Also, the growth with UACC-62 melanoma is 107%; in the assay with LOX IMVI melanoma, 100%; with SK-MEL-28 melanoma it was 117%; with SK-MEL-2 melanoma, 133%; with EKVX NSCLC, 98.9%; with SN12C renal, 107%. The growth was 98% in the assay with UO-31 renal; 116% in the assay on TK-10 renal; 115% in the assay with ACHN renal; 93.8% with CAKI-1 renal; 95.5% in the assay on A498 renal; 111% in the assay with CCRF-CEM leukemia. Besides, the growth is 105% with MOLT-4 leukemia and 116% in the assay with SR leukemia.

Regarding `O=C1Nc2ccc(F)cc2/C1=C/c1nc(-c2ccc(F)cc2)n2ccccc12`, the growth is 95.6% with HT29 colon; 93.6% with SNB-75 CNS; 105% with SNB-19 CNS; 83.5% in the assay with U251 CNS; 115% in the assay with PC-3 prostate; 103% in the assay on SK-MEL-5 melanoma. Further, the growth in the assay with UACC-62 melanoma was 97%; in the assay with LOX IMVI melanoma, 92.9%; with SK-MEL-28 melanoma, 112%; with SK-MEL-2 melanoma, 132%; in the assay on EKVX NSCLC, 104%; in the assay on SN12C renal, 98.9%. The growth in the assay on UO-31 renal is 93.4%; with TK-10 renal it was 120%; in the assay on ACHN renal it was 94%; in the assay with CAKI-1 renal, 101%; with A498 renal, -13.9% (active); in the assay with CCRF-CEM leukemia it was 103%. Further, the results for the growth in the assay with MOLT-4 leukemia and in the assay with SR leukemia were 103% and 52.9%, respectively.

Turning to `Cc1ccc(NC(=O)CSc2nnc3n(Cc4ccccc4)c(=O)c4c(C)c(C(N)=O)sc4n23)cc1`, the growth with HT29 colon is 35%; in the assay with SNB-75 CNS, -46.4% (active); in the assay with SNB-19 CNS, 68.6%; in the assay with U251 CNS, 38.3%; in the assay on PC-3 prostate it was 81.5%; in the assay on SK-MEL-5 melanoma it was 77.1%. Further, the growth with UACC-62 melanoma is 55.8%; in the assay with LOX IMVI melanoma, 59.9%; in the assay with SK-MEL-28 melanoma, 13.9%; in the assay on SK-MEL-2 melanoma, 44.4%; in the assay on EKVX NSCLC, 91.7%; in the assay with SN12C renal it was 58.5%. Further, the growth is 81.9% in the assay on UO-31 renal; -24.4% (active) with TK-10 renal; 75.6% in the assay on ACHN renal; 91.7% in the assay on CAKI-1 renal; 6.08% (active) in the assay with A498 renal.

In the case of `CCSc1nnc2n(Cc3ccccc3)c(=O)c3c(C)c(C(N)=O)sc3n12`, the growth in the assay on HT29 colon is 100%; in the assay on SNB-75 CNS, 69.4%; in the assay on SNB-19 CNS, 108%; in the assay with U251 CNS, 103%; in the assay on PC-3 prostate it was 97.3%; with SK-MEL-5 melanoma it was 95.8%. The growth was 97.7% with UACC-62 melanoma; 95.6% with LOX IMVI melanoma; 109% in the assay with SK-MEL-28 melanoma; 102% with SK-MEL-2 melanoma; 99% in the assay on EKVX NSCLC; 103% in the assay with SN12C renal. Moreover, the growth with UO-31 renal was 67%; with TK-10 renal it was 111%; with ACHN renal, 93.7%; in the assay with CAKI-1 renal, 85.8%; in the assay on A498 renal, 84.2%.

Turning to `COc1ccc2c(c1)nc(N)c1c3cc(C)c(C)cc3cn21`, the growth in the assay on HT29 colon was 37.9%; with SNB-75 CNS, 92.8%; in the assay with SNB-19 CNS it was 77.5%; in the assay with U251 CNS it was 53.9%; with PC-3 prostate, 90.3%; with SK-MEL-5 melanoma it was 58.8%. In addition, the growth in the assay on UACC-62 melanoma is 44%; in the assay with LOX IMVI melanoma, 75.4%; in the assay with SK-MEL-28 melanoma, 81.1%; with SK-MEL-2 melanoma, 84.4%; in the assay on EKVX NSCLC, 72%; with SN12C renal, 84.1%. In addition, the growth is 59.6% with UO-31 renal; 108% in the assay on TK-10 renal; 71.4% in the assay on ACHN renal; 59.2% in the assay with CAKI-1 renal; 79.7% in the assay on A498 renal; 70.9% with CCRF-CEM leukemia. The growth in the assay on MOLT-4 leukemia was 69.2%.

As to `NC(N)=NC(N)=NCCCc1ccccc1`, the growth in the assay on HT29 colon was 68.2% [100 µM]; in the assay on SNB-75 CNS it was 57.5% [100 µM]; in the assay with SNB-19 CNS, 77.8% [100 µM]; in the assay on U251 CNS it was 83.7% [100 µM]; in the assay with PC-3 prostate, 52.7% [100 µM]; in the assay on SK-MEL-5 melanoma, 28.6% [100 µM]. For the same molecule, the growth in the assay with UACC-62 melanoma is 88.4% [100 µM]; in the assay on LOX IMVI melanoma, 57.4% [100 µM]; in the assay on SK-MEL-28 melanoma it was 97% [100 µM]; with SK-MEL-2 melanoma it was 70.7% [100 µM]; with EKVX NSCLC, 31.8% [100 µM]; in the assay on SN12C renal, 79.3% [100 µM]. For the same molecule, the growth in the assay on UO-31 renal is 65.9% [100 µM]; in the assay on TK-10 renal, 63.3% [100 µM]; with ACHN renal, 65.8% [100 µM]; in the assay with CAKI-1 renal, 63.7% [100 µM]; with A498 renal, 68.3% [100 µM]; with CCRF-CEM leukemia it was 69.1% [100 µM]. In the assay on MOLT-4 leukemia, the growth was 73.8% [100 µM].
